Assay results from PubChem BioAssay AID1159580 (chemical genetic matrix, 2015).
Among all 5,500 compounds or so, about 2,000 (36%) were called active. Inconclusive results (about 18%) are left out. Cut-off read from the data, not from the text of the source: active = normalized growth mostly below about 0.91 (no sharp cut-off); inconclusive = no clear call, values can overlap the other calls; inactive = mostly above about 0.92. Some of the results follow.

Experiment: chemical genetic growth profiling, strain panel (AID 1159580);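 note: tested at 20 µM; growth read once vehicle control cultures reached saturation at 30 °C; 1 = growth at the plate median or of vehicle wells; lower values mean less growth of the strain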
Settings: S. cerevisiae deletion strains, growth OD

Measured: normalized growth

COc1ccc(-c2cc(=O)c3c(O)c(OC)c(OC)c(OC)c3o2)cc1OC
active: locus YDR137W, strain rgp1, stronger effect = lower value 1.2 [resistant] | locus YMR058W, strain fet3, stronger effect = lower value 0.815
inactive: locus YAL021C, strain ccr4, stronger effect = lower value 0.997 | locus YAL026C, strain drs2, stronger effect = lower value 0.974 | locus YAL030W, strain snc1, stronger effect = lower value 0.995 | locus YBL061C, strain skt5, stronger effect = lower value 0.991 | locus YBR009C, strain hhf1, stronger effect = lower value 0.965 | locus YBR023C, strain chs3, stronger effect = lower value 1 | locus YBR171W, strain sec66, stronger effect = lower value 0.994 | locus YBR231C, strain swc5, stronger effect = lower value 0.976 | locus YBR279W, strain paf1, stronger effect = lower value 0.995 | locus YCL011C, strain gbp2, stronger effect = lower value 0.989 | locus YCL016C, strain dcc1, stronger effect = lower value 0.996 | locus YCL069W, strain vba3, stronger effect = lower value 1.01 | locus YCR088W, strain abp1, stronger effect = lower value 0.997 | locus YDL005C, strain med2, stronger effect = lower value 0.998 | locus YDL040C, strain nat1, stronger effect = lower value 1.02 | locus YDR001C, strain nth1, stronger effect = lower value 1 | locus YDR069C, strain doa4, stronger effect = lower value 0.972 | locus YDR159W, strain sac3, stronger effect = lower value 0.967 | locus YDR195W, strain ref2 1.03 | locus YDR297W, strain sur2, stronger effect = lower value 0.988 | locus YDR334W, strain swr1, stronger effect = lower value 1 | locus YDR335W, strain msn5, stronger effect = lower value 1 | locus YDR392W, strain spt3, stronger effect = lower value 0.867 | locus YEL003W, strain gim4, stronger effect = lower value 0.994 | locus YEL037C, strain rad23, stronger effect = lower value 0.997 | locus YEL061C, strain CIN8 (second series), stronger effect = lower value 1.02 | locus YER015W, strain faa2, stronger effect = lower value 0.989 | locus YER016W, strain bim1, stronger effect = lower value 1.04 | locus YER111C, strain swi4, stronger effect = lower value 0.987 | locus YER155C, strain BEM2 (second series), stronger effect = lower value 0.939 | locus YFR010W, strain ubp6, stronger effect = lower value 0.997 | locus YGL167C, strain pmr1, stronger effect = lower value 0.992 | locus YGL173C, strain kem1, stronger effect = lower value 0.991 | locus YGL227W, strain vid30, stronger effect = lower value 0.99 | locus YGL240W, strain doc1, stronger effect = lower value 0.983 | locus YGL253W, strain hxk2, stronger effect = lower value 0.951 | locus YHR013C, strain ard1, stronger effect = lower value 1.01 | locus YHR027C, strain rpn1, stronger effect = lower value 1 | locus YHR030C, strain SLT2, stronger effect = lower value 0.961 | locus YHR079C, strain IRE1, stronger effect = lower value 0.949 | locus YHR142W, strain chs7, stronger effect = lower value 0.953 | locus YJL092W, strain hpr5, stronger effect = lower value 1 | locus YJL095W, strain BCK1 (second series), stronger effect = lower value 0.992 | locus YJL095W, strain BCK1, stronger effect = lower value 1.01 | locus YJL115W, strain asf1, stronger effect = lower value 0.996 | locus YJL129C, strain trk1, stronger effect = lower value 0.949 | locus YJL154C, strain vps35, stronger effect = lower value 0.998 | locus YJL164C, strain tpk1, stronger effect = lower value 0.995 | locus YJL166W, strain qcr8, stronger effect = lower value 0.974 | locus YJL187C, strain SWE1, stronger effect = lower value 0.989 | locus YJR066W, strain TOR1, stronger effect = lower value 0.914 | locus YKL160W, strain elf1, stronger effect = lower value 0.994 | locus YKR026C, strain gcn3, stronger effect = lower value 0.995 | locus YKR091W, strain srl3, stronger effect = lower value 1.03 | locus YLL001W, strain dnm1, stronger effect = lower value 0.984 | locus YLL026W, stronger effect = lower value 0.998 | locus YLL041C, strain sdh2, stronger effect = lower value 1 | locus YLR027C, strain aat2, stronger effect = lower value 0.997 | locus YLR113W, strain HOG1, stronger effect = lower value 1 | locus YLR221C, strain rsa3, stronger effect = lower value 0.943 | locus YLR258W, strain gsy2, stronger effect = lower value 1 | locus YLR262C, strain YPT6 (second series), stronger effect = lower value 0.985 | locus YLR320W, strain mms22, stronger effect = lower value 0.975 | locus YLR342W, strain FKS1, stronger effect = lower value 1 | locus YLR357W, strain rsc2, stronger effect = lower value 0.972 | locus YLR370C, strain arc18, stronger effect = lower value 0.986 | locus YLR384C, strain iki3, stronger effect = lower value 0.974 | locus YML120C, strain ndi1, stronger effect = lower value 0.989 | locus YMR125W, strain sto1, stronger effect = lower value 1.01 | locus YMR129W, stronger effect = lower value 1.01 | locus YMR205C, strain PFK2, stronger effect = lower value 1 | locus YMR231W, strain pep5, stronger effect = lower value 1 | locus YNL071W, strain lat1, stronger effect = lower value 0.994 | locus YNL183C, strain NPR1, stronger effect = lower value 0.944 | locus YNL209W, strain ssb2, stronger effect = lower value 0.998 | locus YNL248C, strain rpa49, stronger effect = lower value 0.971 | locus YNL322C, strain KRE1 (second series), stronger effect = lower value 1 | locus YNR049C, strain mso1, stronger effect = lower value 1.01 | locus YOR001W, strain rrp6, stronger effect = lower value 0.94 | locus YOR070C, strain gyp1, stronger effect = lower value 0.978 | locus YOR080W, strain dia2, stronger effect = lower value 0.999 | locus YOR083W, strain WHI5, stronger effect = lower value 0.991 | locus YOR106W, strain vam3, stronger effect = lower value 0.954 | locus YOR231W, strain MKK1, stronger effect = lower value 0.95 | locus YOR265W, strain rbl2, stronger effect = lower value 0.993 | locus YOR270C, strain vph1, stronger effect = lower value 0.962 | locus YOR290C, strain snf2, stronger effect = lower value 0.994 | locus YPL051W, strain arl3, stronger effect = lower value 0.947 | locus YPL078C, strain atp4, stronger effect = lower value 0.979 | locus YPL106C, strain sse1, stronger effect = lower value 0.953 | locus YPL240C, strain hsp82, stronger effect = lower value 1.03 | locus YPL256C, strain CLN2, stronger effect = lower value 0.971
